Compound activity (PubChem)
Most compounds without a hit are left out; they make up all but 2.6% or so of the library.
MLLE-PAM2 inh – blocks PAM2 peptide binding to the PABP1 MLLE domain; 0.36% of 360,000 active; P11940; GST-MLLE / FITC-PAM2 fluorescence polarization; inhibition, % at 20 µM; in the data active means inhibition above about 35%, passing the limit was not always enough;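 further: plate controls were DMSO wells with GST-MLLE for no effect and wells lacking GST-MLLE protein for full effect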
APOBEC3G inh – blocks human APOBEC3G single-stranded DNA deamination; Q9HC16; recombinant A3G, ssDNA deamination FAM/TAMRA fluorescence; inhibition, % at 20 µM; 0.28% of 330,000 active; AID 493012;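 active means inhibition of at least 40% at 20 µM, with no more than 30% in the related APOBEC3A deaminase screen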;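 further: plate controls were DMSO wells with A3G for no effect and wells lacking A3G enzyme for full effect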
Target sequence (Q9HC16 whole entry, looked up): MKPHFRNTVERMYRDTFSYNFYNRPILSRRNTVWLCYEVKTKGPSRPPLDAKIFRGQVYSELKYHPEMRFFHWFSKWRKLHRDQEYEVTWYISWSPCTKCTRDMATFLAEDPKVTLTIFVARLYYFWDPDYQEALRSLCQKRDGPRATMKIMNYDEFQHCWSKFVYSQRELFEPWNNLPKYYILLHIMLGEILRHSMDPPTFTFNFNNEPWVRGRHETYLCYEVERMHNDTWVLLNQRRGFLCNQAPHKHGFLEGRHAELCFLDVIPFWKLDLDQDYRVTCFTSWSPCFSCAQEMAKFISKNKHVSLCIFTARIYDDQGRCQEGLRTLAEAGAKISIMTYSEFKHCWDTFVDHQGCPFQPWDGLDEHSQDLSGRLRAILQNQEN
APOBEC3A inh – blocks human APOBEC3A ssDNA deamination; inhibition, % at 20 µM; 0.41% of 330,000 active; recombinant A3A, FAM/TAMRA ssDNA deamination fluorescence;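 active means at least 40% inhibition at 20 µM here, with at most 30% in a related deaminase screen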;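 further: plate controls were A3A with DMSO for no effect and wells lacking A3A enzyme for full effect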
PABP polyA inh – blocks human PABP binding to poly(A) RNA; 1% of 290,000 active; calls only at 35 µM; fluorescence polarization;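 further: calls also rest on retests at 20 µM and on dose response follow-up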
PHOSPHO1 block – PHOSPHO1 (human) inhibition | inhibition, % at 13.3 µM | recombinant PHOSPHO1, absorbance phosphatase assay | 1.1% of 290,000 active; in the data active means inhibition above about 60%
eIF4H FP inh – inhibitors of RNA binding by human eIF4H; 0.94% of 290,000 active; inhibition, % at 35 µM; eIF4H fluorescence polarization binding assay; Q15056;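 further: calls also rest on retests at 20 µM and on dose response follow-up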
Active calls of the source: *; i = inactive; ? = inconclusive; / = no result given; + = active, no number. Unless noted, how the calls were made is not given here.

SMILES	MLLE-PAM2 inh	APOBEC3G inh	APOBEC3A inh	PABP polyA inh	PHOSPHO1 block	eIF4H FP inh
COc1nc(-c2ccccc2)cc(-c2ccccc2)n1	-13	-5	1	+	11	+
Cc1ccc2[nH]c(=O)c(CNC(C)C)cc2c1	-17	-11	-4	i	62*	1
CCN1C(=O)/C(=C2\SC(=S)N(c3c(C)n(C)n(-c4ccccc4)c3=O)C2=O)c2ccccc21	44*	-3	-2	i	4	0
CCC(C)(C(=O)Nc1ccc(OC)cc1)N(C)C(=O)Cn1nnnc1N (stereo not given)	-8	7	3	i	17	-5
O=c1[nH][nH]c(=S)n1C1CCCCC1	/	12	-3	i	44	-6
O=C(Nc1ccc(NS(=O)(=O)c2ccccc2)c(Cl)c1)c1ccccc1	-6	/	/	/	/	/
Nc1nc(CSc2nc3ccccc3[nH]2)cs1	1	-8	-5	i	97*	-2
Cc1[nH]c2ccc(C(=O)O)cc2c1C	4	-7	-4	i	8	-5
O=C(C1CCCN(Cc2cccs2)C1)N1CCCCCC1 (stereo not given)	-2	-10	-4	i	-3	3
CSc1ccc(/C=C(/NC(=O)c2ccco2)C(=O)N2CCCCC2)cc1	14	-3	-3	i	3	-8
COc1cc(Cn2c3ccc(NC(=O)CCc4ccc(O)cc4)cc3c(=O)n2C)ccc1F	-3	/	/	/	/	/
Cc1cccc(-n2cc(CN3CCN(Cc4nccn4C)CC3)c(-c3cccc(F)c3)n2)c1	12	-8	-3	i	61*	4
O=C(COC(=O)CCc1nc2ccccc2c(=O)[nH]1)Nc1ccc(Cl)cn1	-24	0	3	i	74*	13
COc1ccc(N(CCCN2C(=O)c3cccc4cccc(c34)C2=O)C(=O)c2ccncc2)cc1	0	5	3	i	-19	0
CCSc1nnc(SCC(=O)NC2CCCCC2)s1	4	-10	-2	/	/	/
O=C(CSc1ccccn1)N1CCN(c2cccc(Cl)c2)CC1	13	-1	-2	i	83*	3
Cc1cc(NC(=O)CN(C)CC(=O)Nc2ccc(F)c(F)c2F)no1	2	2	0	/	/	/
OCc1cn(-c2ccccc2)nc1-c1ccco1	18	-6	-2	i	6	16
COC(C(=O)Nc1ccc(NC(=O)C(OC)c2ccccc2)cc1)c1ccccc1 (stereo not given)	1	2	2	i	-6	-2
CCOc1ccc(N2C(=O)CNC2=S)cc1	-14	-7	-1	?	34	?
Fc1ccc(NC(=S)N/N=C/c2ccc(F)c(F)c2)cc1	25	-5	4	i	-2	2
Cc1csc(NC(=O)CSc2sc3c(O)cc(=O)[nH]c3c2C#N)n1	-6	10	33	+	20	64*
CN(C)c1ccc(/C=C/C(=O)c2cccnc2)cc1	-103	-34	-20	?	60*	?
Cc1ccc(C)c(NC(=O)COC(=O)c2ccc3c(c2)OCO3)c1	4	-4	0	+	32	14*
O=C1CCC/C=C/C[C@H](CC(=O)N(CCO)Cc2ccccc2)C(=O)N[C@@H](Cc2ccccc2)CO1	3	-2	0	/	/	/
SMILES	MLLE-PAM2 inh	APOBEC3G inh	APOBEC3A inh	PABP polyA inh	PHOSPHO1 block	eIF4H FP inh
O=[N+]([O-])c1cc(CN2CCCC2)c2cccnc2c1O	15	/	/	i	-16	87*
CC(C)C(c1nnnn1Cc1ccccc1)N(CCCO)Cc1cc2cc3c(cc2[nH]c1=O)OCO3 (stereo not given)	28	-5	3	+	-5	111*
COc1ccccc1NC(=O)C1CCCN(S(=O)(=O)c2c(C)noc2C)C1 (stereo not given)	-9	-7	-5	i	18	-9
COc1ccc(C(c2nnnn2C2CCCCC2)N2CCN(c3ccc(OC)cc3)CC2)cc1 (stereo not given)	-6	0	0	i	25	-4
CCc1cccc(NS(=O)(=O)c2ccc3c(c2)oc(=O)n3C)c1	4	-2	1	i	68*	-10
COc1ccc(C(=O)NNC(=O)CCc2ccccc2OC)cc1	-3	-2	0	i	-1	-4
Cc1cccc(NC(=S)NNC(=O)c2sccc2C)c1	19	2	4	i	80*	1
